Data published in PubChem BioAssay (Tox21).
Inconclusive results are not listed. Activity calls are given as the source filed them. Unless noted, the call rests on the fitted dose curve; in most records, active means well fitted curve in the direction sought with a large enough effect in the repeat runs; inconclusive means weak or mixed curves; inactive means no such curve, though single readings can be large; an effect the other way counts as inactive or inconclusive.

Assays:
[1] = qHTS assay to identify small molecule agonists of the hypoxia (HIF-1) signaling pathway - cell viability counter screen (AID 1224844; calls by dose curve; further: nearly all actives have a fitted effect of over 50% in size; further: potency means the concentration at half of the fitted maximal effect)
Summary of the method: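 Cytotoxicity was measured in parallel with the HRE-driven beta-lactamase readout: after 17 hrs of compound exposure at 37C, HRE-bla ME-180 cells received CellTiter-Glo and luminescence was recorded 30 min later.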

[2] = qHTS assay to identify small molecule agonists of H2AX (AID 1224845; active means well fitted activation curve with a large enough effect in the signal ratio in the repeat runs, not every such curve was filed as active; the % refers to the signal ratio)
Summary of the method: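 Wild-type CHO-K1 cells, plated overnight, exposed 3hr at 37C to 15 concentrations (0.76% DMSO final). Lysed, then HTRF anti-pH2AX (S139) cryptate and anti-H2AX-d2 antibodies, 24 hr room temperature; 665/620 nm emission read.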

[3] = qHTS assay to identify small molecule agonists of the hypoxia (HIF-1) signaling pathway (AID 1224846; active means well fitted activation curve with a large enough effect in the signal ratio in the repeat runs, not every such curve was filed as active; the % refers to the signal ratio)
Summary of the method: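 Compounds from the Tox21 10K library, dissolved in DMSO, are tested for induction of a hypoxia response element–controlled beta-lactamase reporter in ME-180 cells. Exposure lasts 17 hrs at 37C after a 5 hr settling period, followed by CCF4-AM FRET substrate.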

[4] = qHTS assay to identify small molecule antagonists of the estrogen related receptor (ERR) signaling pathway from Tox21 library (AID 1224848); further: nearly all actives have a fitted effect of over 50% in size; further: potency means the concentration at half of the fitted maximal effect
Summary of the method: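 Compounds dissolved in DMSO are pin-transferred onto ERR reporter cells (2,000 per well) that have settled for 6 h at 37 C. Plates then incubate 18 h at 37 C before ONE-Glo luciferase reagent and a luminescence read 30 min later.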

[5] = qHTS RealTime-Glo MT Cell Viability Assay in HepG2 cells - 24 hour (AID 1224867); further: nearly all actives have a fitted effect of over 50% in size
Summary of the method: (§1)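 HepG2 cells (600/well) were dispensed with RealTime-Glo reagents, incubated 5 h at 37 °C, then treated with compounds in DMSO for up to 40 h. Nonlytic NanoLuc luminescence reflecting viable cells was read at each stated time point.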

[6] = qHTS RealTime-Glo MT Cell Viability Assay in HEK293 cells - 32 hour (AID 1224868); further: top concentration of the series differs between compounds; nearly all actives have a fitted effect of over 50% in size
Summary of the method: (§2)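 HEK293 cells seeded with NanoLuc/prosubstrate reagent, rested 5 h at 37 C, then dosed and kept at 37 C up to 40 h. Nonlytic real-time luminescence from viable cells read at 0, 8, 16, 24, 32 and 40 h.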

[7] = A CellTox Green Cytotoxicity Assay to monitor cytotoxicity in HEK293 cells - 0 hour (AID 1224869); further: nearly all actives have a fitted effect of over 50% in size
Summary of the method: (§3)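 Cells (HEK293, 600/well) and dye reagent are dispensed together. After 5 h at 37 C, 23 nL compound is pinned in. Plates stay at 37 C for 40 h with fluorescence read at 0h, 8h, 16h, 24h, 32h and 40h.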

[8] = qHTS RealTime-Glo MT Cell Viability Assay in HepG2 cells - 40 hour (AID 1224870); further: nearly all actives have a fitted effect of over 50% in size
Summary of the method: (§4)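 HepG2 cells (600/well) mixed with RealTime-Glo MT reagent, settled 5 h at 37 C/5% CO2 before compound addition. Nonlytic NanoLuc luminescence from viable-cell prosubstrate reduction read repeatedly during 40 h treatment at 37 C.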

[9] = A CellTox Green Cytotoxicity Assay to monitor cytotoxicity in HEK293 cells - 40 hour (AID 1224871); further: nearly all actives have a fitted effect of over 45% in size; further: potency means the concentration at half of the fitted maximal effect
Summary of the method: as §3

[10] = qHTS RealTime-Glo MT Cell Viability Assay in HEK293 cells - 16 hour (AID 1224872)
Summary of the method: as §2

[11] = qHTS RealTime-Glo MT Cell Viability Assay in HepG2 cells - 8 hour (AID 1224873); further: nearly all actives have a fitted effect of over 55% in size
Summary of the method: as §4

[12] = qHTS RealTime-Glo MT Cell Viability Assay in HEK293 cells - 40 hour (AID 1224874); conditions: RealTime-Glo luminescence; max response: hits give low values; further: nearly all actives have a fitted effect of over 50% in size
Summary of the method: (§5)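 Real-time viability in HEK293: signal arises when living cells convert a prosubstrate for NanoLuc in the medium, so luminescence tracks viable cell number. Compound (23 nL, DMSO) added 5 h post-seeding; kinetic reads at 0–40 h, 37 C.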

[13] = A CellTox Green Cytotoxicity Assay to monitor cytotoxicity in HEK293 cells - 24 hour (AID 1224875); further: nearly all actives have a fitted effect of over 45% in size; further: potency means the concentration at half of the fitted maximal effect
Summary of the method: as §3

[14] = A CellTox Green Cytotoxicity Assay to monitor cytotoxicity in HepG2 cells - 16 hour (AID 1224876); further: nearly all actives have a fitted effect of over 45% in size
Summary of the method: (§6)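 Cells and non-lytic dye reagent are dispensed together (600 HepG2 cells/well) and incubated 5 h before DMSO compound transfer. Kinetic fluorescence is then recorded in the same wells during 40 h at 37 C.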

[15] = qHTS RealTime-Glo MT Cell Viability Assay in HepG2 cells - 32 hour (AID 1224877); further: nearly all actives have a fitted effect of over 55% in size
Summary of the method: as §1

[16] = A CellTox Green Cytotoxicity Assay to monitor cytotoxicity in HepG2 cells - 24 hour (AID 1224878); further: nearly all actives have a fitted effect of over 45% in size; further: potency means the concentration at half of the fitted maximal effect
Summary of the method: as §6

[17] = A CellTox Green Cytotoxicity Assay to monitor cytotoxicity in HepG2 cells - 40 hour (AID 1224879); further: nearly all actives have a fitted effect of over 40% in size; further: potency means the concentration at half of the fitted maximal effect
Summary of the method: as §6

[18] = qHTS RealTime-Glo MT Cell Viability Assay in HEK293 cells - 0 hour (AID 1224880)
Summary of the method: as §5

[19] = qHTS assay to identify small molecule agonists of H2AX - cell viability counter screen (AID 1224847; calls by dose curve; further: nearly all actives have a fitted effect of over 30% in size; further: potency means the concentration at half of the fitted maximal effect; on activity change, negative = cytotoxicity: top concentration of the series differs between compounds)
Summary of the method: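 For this counter screen, overnight-attached CHO-K1 cells received test compounds (15 concentrations, 0.76% DMSO final); 3 hr later at 37C, CellTiter-Glo reagent was added and luminescence recorded after 30 min at room temperature.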

[20] = qHTS assay to identify small molecule agonists of the estrogen related receptor (ERR) signaling pathway from Tox21 library (AID 1224849; calls by dose curve; further: nearly all actives have a fitted effect of over 15% in size); conditions: ERR reporter cell line, ONE-Glo luciferase, 18 h; at 92.4 µM (top of the series) unless noted
Summary of the method: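 Cells carrying the ERR reporter were plated and allowed to settle for 6 h, exposed to library compounds for 18 h at 37 C, then lysed with ONE-Glo and luminescence measured.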
On the % scale 0 is the no-effect control and ±100 the full control effect.

C#Cc1cccc(Nc2ncnc3cc(OCCOC)c(OCCOC)cc23)c1
active: Potency [4] 6.68 µM
inactive: Potency [1] | Potency [2] | Potency [3] | Potency [5] | Potency [6] | Potency [7] | Potency [8] | Potency [9] | Potency [10] | Potency [11] | max response [12] -23.8% | Potency [13] | Potency [14] | Potency [15] | Potency [16] | Potency [17] | Potency [18]

CCCCCCCCCCO[C@@H]1O[C@H](CO)[C@@H](O)[C@H](O)[C@H]1O
inactive: Potency [1] | Potency [2] | Potency [3] | Potency [19] | Potency [7] | Potency [10] | Potency [11] | Potency [14] | Potency [15] | Potency [16] | Potency [17] | Potency [18]

O=S(=O)(Oc1ccc(Cl)cc1)c1ccccc1
inactive: Potency [1] | Potency [2] | Potency [3] | Potency [4] | activity change, positive = activation [20] -14.7% | Potency [5] | Potency [7] | Potency [8] | Potency [9] | Potency [11] | max response [12] -29.4% | Potency [13] | Potency [14] | Potency [15] | Potency [16] | Potency [17] | Potency [18]

CC(C)O.CC(C)O.CCOC(=O)/C=C(\C)O.CCOC(=O)/C=C(\C)O.[Ti]
inactive: Potency [1] | Potency [2] | Potency [3] | Potency [19] | Potency [6] | Potency [7] | Potency [8] | Potency [9] | Potency [10] | max response [12] -0.8% | Potency [13] | Potency [14] | Potency [15] | Potency [16] | Potency [17] | Potency [18]

O=C(NCCO[N+](=O)[O-])c1cccnc1
inactive: Potency [1] | Potency [2] | Potency [3] | Potency [19] | Potency [6] | Potency [7] | Potency [8] | Potency [9] | Potency [10] | Potency [11] | max response [12] 0.0315% | Potency [13] | Potency [14] | Potency [15] | Potency [16] | Potency [17] | Potency [18]

CCN(CC)CCNC(=O)c1cc(Br)c(N)cc1OC
inactive: Potency [1] | Potency [2] | Potency [19] | Potency [4] | activity change, positive = activation [20] 3.9% [at 42.5 µM] | Potency [5] | Potency [6] | Potency [7] | Potency [8] | Potency [9] | Potency [10] | Potency [11] | max response [12] 10.1% | Potency [13] | Potency [14] | Potency [15] | Potency [16] | Potency [17] | Potency [18]

NC(N)=NCCC[C@H](N)C(=O)O
inactive: activity change, negative = cytotoxicity [1] -0.141% [at 6.97 µM] | activation (H2AX phosphorylation) [2] -0.995% [at 14 µM] | activity change, negative = cytotoxicity [19] 0.155% [at 14 µM] | activity, negative = inhibition [4] 11% [at 8.39 µM] | activity change, negative = cytotoxicity [5] 3.74% [at 6.97 µM] | activity change, negative = cytotoxic [6] 5.15% [at 6.97 µM] | cytotoxicity [7] -14.4% [at 6.97 µM] | activity change, negative = cytotoxic [8] 2.25% [at 6.97 µM] | cytotoxicity increase [9] -21.8% [at 6.97 µM] | activity change, negative = cytotoxicity [10] 5.7% [at 6.97 µM] | viability change, negative = cytotoxic [11] 1.03% [at 6.97 µM] | max response [12] 2.97% | activity change [13] -20.5% [at 6.97 µM, hits give high values] | cytotoxicity increase [14] -5.32% [at 6.97 µM] | activity change, negative = cytotoxic [15] 2.81% [at 6.97 µM] | cytotoxicity [16] -6.35% [at 6.97 µM] | cytotoxicity increase [17] -3.66% [at 6.97 µM] | activity change, negative = cytotoxicity [18] 14% [at 6.97 µM]

CCCCCCCCCCCCCCOS(=O)(=O)O
inactive: Potency [2] | Potency [19] | activity change, positive = activation [20] -17.5% | Potency [5] | Potency [6] | Potency [8] | Potency [10] | max response [12] -13.8% | Potency [15] | Potency [18]
active: Potency [1] 54.9 µM | Potency [9] 43.6 µM | Potency [13] 43.6 µM | Potency [16] 34.7 µM | Potency [17] 34.7 µM

NCCCN1CCOCC1
inactive: Potency [1] | Potency [3] | Potency [19] | Potency [4] | activity change, positive = activation [20] 6.49% | Potency [5] | Potency [6] | Potency [7] | Potency [8] | Potency [9] | Potency [10] | Potency [11] | max response [12] -9.34% | Potency [13] | Potency [15] | Potency [16] | Potency [17] | Potency [18]

CC(=O)[O][Al][O]C(C)=O
inactive: Potency [1] | Potency [3] | Potency [19] | Potency [4] | activity change, positive = activation [20] 1.12% | Potency [5] | Potency [6] | Potency [7] | Potency [8] | Potency [9] | Potency [10] | Potency [11] | max response [12] 6.93% | Potency [13] | Potency [15] | Potency [16] | Potency [17] | Potency [18]

Nc1ccc(N)c2c1C(=O)c1ccccc1C2=O
active: Potency [19] 50.5 µM | Potency [4] 43.3 µM
inactive: Potency [1] | Potency [3] | activity change, positive = activation [20] -37.5% | Potency [5] | Potency [8] | Potency [9] | Potency [13] | Potency [14] | Potency [15] | Potency [16] | Potency [18]

CCCCCCc1ccc(-c2ccc(C#N)cc2)cc1
inactive: Potency [1] | Potency [2] | Potency [4] | activity change, positive = activation [20] 1.68% | Potency [6] | Potency [7] | Potency [8] | Potency [9] | Potency [10] | Potency [11] | max response [12] -15.1% | Potency [13] | Potency [15] | Potency [16] | Potency [17] | Potency [18]

COc1cc(Cl)ccc1Oc1ccc(Cl)cc1Cl
active: Potency [19] 97.9 µM
inactive: Potency [1] | Potency [3] | Potency [4] | Potency [5] | Potency [6] | Potency [7] | Potency [8] | Potency [9] | Potency [11] | max response [12] -24.6% | Potency [13] | Potency [14] | Potency [15] | Potency [16] | Potency [17] | Potency [18]

C[C@@H]1C[C@H]2O[C@@]3(O[C@@H]2C(C)(C)O)[C@H](O)[C@@]2(C)[C@@H]4CC[C@H]5C(C)(C)[C@@H](O[C@@H]6OC[C@@H](O)[C@H](O)[C@H]6O)CC[C@@]56C[C@@]46CC[C@]2(C)[C@@H]13
inactive: Potency [1] | Potency [3] | Potency [19] | Potency [4] | activity change, positive = activation [20] -12.2% [at 42.5 µM] | Potency [5] | Potency [6] | Potency [7] | Potency [9] | Potency [10] | max response [12] -15.4% | Potency [13] | Potency [14] | Potency [15] | Potency [16] | Potency [17]
